Assay [1] is described as follows: ATG_CRE_CIS: Attagene CIS-FACTORIAL HepG2 Assay for human cAMP Responsive Element (CRE) binding protein 3 (AID 2282926). The conditions noted are these: HepG2 CRE cis-reporter, Attagene multiplexed mRNA; actives raise or lower the signal. In outline: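 Liver-derived HepG2, transfected with a CRE-containing reporter panel, exposed 24 h; transcript levels sized and quantified by capillary electrophoresis of labelled amplicons; signal changes either way referenced to vehicle.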

Assay [2] has as its target CCAAT/enhancer-binding protein beta (Homo sapiens) (UniProt P17676). Description: ATG_C_EBP_CIS: Attagene CIS-FACTORIAL HepG2 Assay for human CCAAT/Enhancer Binding Protein (C/EBP) beta (AID 2282927). The settings on record: HepG2 Attagene cis-factorial transcription factor reporter; actives raise or lower the signal. The method in brief: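 Transiently transfected HepG2 (MRTU library, endogenous TF-driven promoters); 24 h dosing; total RNA → oligo(dT) RT → PCR → 6-FAM primer extension → HpaI digest → CE; fit bidirectionally vs DMSO.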

Assay [3] in a line: ATG_CMV_CIS: Attagene CIS-FACTORIAL HepG2 Assay for human CMV (Internal Marker) (AID 2282928).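 Further: endpoint acts as a background internal control marker rather than a target.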 The conditions noted are these: HepG2 CMV promoter reporter, transcription factor profiling; actives raise or lower the signal. The method in brief:
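Reporter transcripts from transfected HepG2 cells are isolated after 24 h of chemical dosing, reverse-transcribed and amplified. Fragments labeled with 6-FAM are cut with HpaI and quantified by capillary electrophoresis; DMSO defines baseline.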

The nature of assay [4]: ATG_DR4_LXR_CIS: Attagene CIS-FACTORIAL HepG2 Assay for human Liver X Receptor (LXR), DR4 submotif (AID 2282929). The conditions noted are these: HepG2 Attagene DR4 cis-reporter, mRNA transcription; actives raise or lower the signal. The method in brief:
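Readout: reporter transcript fluorescence after RT-PCR and capillary electrophoresis, fitted bidirectionally against DMSO controls. Human HepG2 liver cells carried transiently transfected multiplexed reporter constructs; endogenous transcription factor activity measured 24 h post-dosing.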

The target of assay [5] is Aryl hydrocarbon receptor (Homo sapiens) (UniProt P35869). Put plainly: ATG_Ahr_CIS: Attagene CIS-FACTORIAL HepG2 Assay for human Aryl Hydrocarbon Receptor (Ahr) (AID 2282930). The conditions noted are these: HepG2 AhR cis-factorial reporter transcription; actives raise or lower the signal. The method in brief: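 Read-out: reporter mRNA quantified by RT-PCR with fluorescent primer extension and capillary electrophoresis. Human HepG2 liver cells carried transfected cis-promoter reporter units and were exposed to chemical for 24 h; gain or loss fitted relative to DMSO.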

The nature of assay [6]: ATG_AP_1_CIS: Attagene CIS-FACTORIAL HepG2 Assay for human Activator Protein 1 (AP-1) (AID 2282931). The settings on record: HepG2 Attagene cis-factorial AP-1 reporter mRNA; actives raise or lower the signal. The method in brief:
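Reporter transcripts were measured 24 h after dosing by RT-PCR and capillary electrophoresis of fluorescent fragments. Cells: HepG2 carrying transfected cis-regulated reporter constructs reading endogenous factor activity. Gain or loss fitted against DMSO.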

A short description of assay [7]: ATG_AP_2_CIS: Attagene CIS-FACTORIAL HepG2 Assay for human Activator Protein 2 (AP-2) (AID 2282932). The settings on record: HepG2 AP-2 cis-reporter, Attagene transcription factor profiling; actives raise or lower the signal. In outline: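 Liver-derived HepG2 line, cis-reporter system measuring endogenous factors; 24 h dosing; reporter mRNA detected by fluorescent RT-PCR and capillary electrophoresis.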

Assay [8] is described as follows: ATG_BRE_CIS: Attagene CIS-FACTORIAL HepG2 Assay for human Bone Morphogenetic Protein (BMP) Response Element (BRE) (AID 2282933). The conditions noted are these: HepG2 BMP response element reporter, Attagene transcription factor profiling; actives raise or lower the signal. The method in brief:
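Fluorescence-labelled reporter cDNA fragments, separated by capillary electrophoresis, gave the signal for this component of a 52-readout multiplex. HepG2 cells were transfected, exposed to chemicals for 24 h, and compared with DMSO using bidirectional fitting.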

Assay [9] concerns the target Retinoic acid receptor alpha (Homo sapiens) (UniProt P10276). Put plainly: ATG_DR5_RAR_CIS: Attagene CIS-FACTORIAL HepG2 Assay for human Retinoic Acid Receptor Alpha (RARE), DR5 submotif (AID 2282934).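 On AC50: reporter responds to endogenous RAR alpha beta and gamma in HepG2 not RARA alone.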 The conditions noted are these: HepG2 Attagene cis-factorial RARE DR5 reporter, mRNA; actives raise or lower the signal. The method in brief:
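Read-out: DR5-driven reporter transcript measured by RT-PCR, 6-FAM primer extension, HpaI digest and capillary electrophoresis. Human HepG2 liver cells carry transiently transfected cis-element reporter constructs; dosing lasts 24 h. Gain or loss of signal fitted against DMSO baseline.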

The target in assay [10] is Transcription factor E2F1 (Homo sapiens) (UniProt Q01094). Description: ATG_E2F_CIS: Attagene CIS-FACTORIAL HepG2 Assay for human E2F Transcription Factor 1 (AID 2282935). The conditions noted are these: HepG2 Attagene cis-reporter, E2F reporter RNA transcripts; actives raise or lower the signal. The method in brief:
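Liver-derived HepG2 cells expressing transfected promoter-driven reporter units received test chemical for 24 hours. Signal gains or losses were fitted bidirectionally against DMSO.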

The nature of assay [11]: ATG_M_61_CIS: Attagene CIS-FACTORIAL HepG2 Assay for M61 Transcription Factor (Internal Marker) (AID 2282937). The conditions noted are these: HepG2 Attagene CIS-FACTORIAL M61 internal marker reporter; actives raise or lower the signal. The method in brief: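 Readout: fluorescent reporter mRNA fragments resolved by capillary electrophoresis after RT-PCR. Transiently transfected human HepG2 cells carried MRTU constructs reporting endogenous TF activity; 24 h chemical exposure; gain or loss of signal fitted relative to DMSO.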

A short description of assay [12]: ATG_EGR_CIS: Attagene CIS-FACTORIAL HepG2 Assay for human Early Growth Response 1 (EGR1) (AID 2282938). The conditions noted are these: HepG2 Attagene CIS-FACTORIAL EGR reporter mRNA; actives raise or lower the signal. In outline:
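Read-out: fluorescent reporter-mRNA fragments resolved by capillary electrophoresis after RT-PCR, 24 h post-dose in transiently transfected HepG2. Endogenous transcription-factor activity reported via cis-element-regulated reporter units; gain or loss fitted relative to DMSO.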

A short description of assay [13]: ATG_M_19_CIS: Attagene CIS-FACTORIAL HepG2 Assay for M19 Transcription Factor (Internal Marker) (AID 2282939). The conditions noted are these: HepG2 Attagene CIS-FACTORIAL M19 internal marker reporter; actives raise or lower the signal. The method in brief: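 HepG2, MRTU transient transfection, 24 h dosing. Total RNA → RT-PCR → 6-FAM primer extension → HpaI digest → CE fluorescence. Bidirectional curve fit, DMSO negative control.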

The nature of assay [14]: ATG_Ets_CIS: Attagene CIS-FACTORIAL HepG2 Assay for human Erythroblast Transformation Specific (ETS) (AID 2282941). The conditions noted are these: HepG2 ETS cis-reporter transcription, actives raise or lower the signal. In outline:
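Bidirectional fit versus DMSO of reporter mRNA signal, detected by RT-PCR and capillary electrophoresis in HepG2 cells transiently transfected with cis-element reporters and dosed 24 h.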

In assay [15] the target is Hepatocyte nuclear factor 3-beta (Homo sapiens) (UniProt Q9Y261). Description: ATG_FoxA2_CIS: Attagene CIS-FACTORIAL HepG2 Assay for human Forkhead box A2 (FOXA2) (AID 2282942). The conditions noted are these: HepG2 cis-reporter transcription factor activity, 24 h; actives raise or lower the signal. The method in brief: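 Readout: fluorescent reporter transcripts resolved by capillary electrophoresis after RT-PCR. Transiently transfected HepG2, 24 h compound exposure, endogenous TF activity at cis promoter elements. Gain or loss of signal fitted relative to DMSO.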

A short description of assay [16]: ATG_FoxO_CIS: Attagene CIS-FACTORIAL HepG2 Assay for human Forkhead box O (FoxO) (AID 2282943). The settings on record: HepG2 Attagene cis-reporter, FoxO element, mRNA; actives raise or lower the signal. The method in brief: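 Read-out: fluorescence of 6-FAM-labelled reporter cDNA fragments resolved by capillary electrophoresis. Transiently transfected HepG2 cells were dosed for 24 h; activity fitted in both directions relative to DMSO controls.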

Assay [17] is described as follows: ATG_GLI_CIS: Attagene CIS-FACTORIAL HepG2 Assay for human Zinc Finger Protein GLI1 (AID 2282945). The conditions noted are these: HepG2, Attagene cis-factorial reporter mRNA, GLI element; actives raise or lower the signal. In outline: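 Transiently transfected HepG2 cells report endogenous transcription factor activity via cis-element-driven reporter units. After 24 h compound exposure, reporter mRNA was measured by RT-PCR with capillary electrophoresis; bidirectional fitting against DMSO baseline.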

The target in assay [18] is Bile acid receptor (Homo sapiens) (UniProt Q96RI1). Description: ATG_IR1_CIS: Attagene CIS-FACTORIAL HepG2 Assay for human Nuclear Receptor Subfamily 1 Group H Member 4 (NR1H4), IR1 submotif (AID 2282946). The conditions noted are these: IR1 reporter transcription, actives raise or lower the signal. The method in brief: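 Fluorescence of capillary-separated, HpaI-digested RT-PCR reporter products gave IR1-element mRNA induction in HepG2 cells 24 h after dosing. Endogenous transcription factors drove the cis-regulated reporters; activity was fitted bidirectionally against DMSO.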

A short description of assay [19]: ATG_E_Box_CIS: Attagene CIS-FACTORIAL HepG2 Assay for human Enhancer Box (E-box) (AID 2282936). The conditions noted are these: HepG2 E-box cis-reporter transcription, actives raise or lower the signal. The method in brief: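 In this cell-based setup, HepG2 cells bearing transfected promoter-driven reporter units were exposed to chemicals for 24 h; reporter transcripts were amplified, 6-FAM-labelled, cut with HpaI and sized by capillary electrophoresis.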

The nature of assay [20]: ATG_GATA_CIS: Attagene CIS-FACTORIAL HepG2 Assay for human GATA Binding Protein (AID 2282944). The conditions noted are these: HepG2 GATA cis-element reporter, Attagene multiplex mRNA; actives raise or lower the signal. The method in brief: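 Cells: HepG2, transiently transfected with cis-regulated reporter transcription units. Exposure: 24 h. Detection: RT-PCR plus capillary electrophoresis of FAM-labeled fragments. Analysis: bidirectional, DMSO as baseline.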

The source made the active and inactive calls. How the source made its calls: active means hit-call score of the fitted dose curve at least 0.9, where 1 is the maximum; inactive means score below 0.9.

Sequence of Transcription factor E2F1 (Homo sapiens) (Q01094 whole entry, looked up): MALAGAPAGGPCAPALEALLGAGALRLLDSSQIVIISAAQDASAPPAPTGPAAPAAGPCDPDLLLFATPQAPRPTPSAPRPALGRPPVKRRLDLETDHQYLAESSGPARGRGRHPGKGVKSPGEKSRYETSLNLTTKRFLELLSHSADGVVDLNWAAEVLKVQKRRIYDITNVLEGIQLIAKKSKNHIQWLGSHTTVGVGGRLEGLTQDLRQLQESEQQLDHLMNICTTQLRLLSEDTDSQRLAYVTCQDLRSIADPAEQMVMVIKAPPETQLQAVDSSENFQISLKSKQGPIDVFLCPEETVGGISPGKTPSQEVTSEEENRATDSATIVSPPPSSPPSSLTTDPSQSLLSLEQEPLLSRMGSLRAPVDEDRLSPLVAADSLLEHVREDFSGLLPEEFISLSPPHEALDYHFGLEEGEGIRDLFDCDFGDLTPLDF
Sequence of CCAAT/enhancer-binding protein beta (Homo sapiens) (P17676 whole entry, looked up): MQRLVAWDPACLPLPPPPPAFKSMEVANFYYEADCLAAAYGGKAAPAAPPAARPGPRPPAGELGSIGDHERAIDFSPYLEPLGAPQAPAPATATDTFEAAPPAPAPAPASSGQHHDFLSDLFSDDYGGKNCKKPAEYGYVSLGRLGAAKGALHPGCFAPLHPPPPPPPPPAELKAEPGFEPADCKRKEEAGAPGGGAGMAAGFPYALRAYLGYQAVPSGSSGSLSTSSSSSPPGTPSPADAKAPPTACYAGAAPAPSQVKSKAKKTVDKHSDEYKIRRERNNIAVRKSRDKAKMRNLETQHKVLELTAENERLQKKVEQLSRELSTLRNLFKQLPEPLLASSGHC
Sequence of Hepatocyte nuclear factor 3-beta (Homo sapiens) (Q9Y261 whole entry, looked up): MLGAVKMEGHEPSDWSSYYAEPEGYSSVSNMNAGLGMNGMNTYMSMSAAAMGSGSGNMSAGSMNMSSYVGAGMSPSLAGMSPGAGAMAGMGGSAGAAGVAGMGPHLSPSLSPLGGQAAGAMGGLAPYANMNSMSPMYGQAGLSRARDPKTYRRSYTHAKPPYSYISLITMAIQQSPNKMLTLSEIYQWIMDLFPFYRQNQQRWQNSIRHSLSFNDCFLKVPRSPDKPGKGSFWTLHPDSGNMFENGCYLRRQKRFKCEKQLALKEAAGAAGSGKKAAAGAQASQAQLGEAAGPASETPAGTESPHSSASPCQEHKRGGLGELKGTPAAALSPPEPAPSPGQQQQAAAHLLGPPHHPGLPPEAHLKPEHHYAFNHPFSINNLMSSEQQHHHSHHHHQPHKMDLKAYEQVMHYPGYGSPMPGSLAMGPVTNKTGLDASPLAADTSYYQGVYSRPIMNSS
Sequence of Aryl hydrocarbon receptor (Homo sapiens) (P35869 whole entry, looked up): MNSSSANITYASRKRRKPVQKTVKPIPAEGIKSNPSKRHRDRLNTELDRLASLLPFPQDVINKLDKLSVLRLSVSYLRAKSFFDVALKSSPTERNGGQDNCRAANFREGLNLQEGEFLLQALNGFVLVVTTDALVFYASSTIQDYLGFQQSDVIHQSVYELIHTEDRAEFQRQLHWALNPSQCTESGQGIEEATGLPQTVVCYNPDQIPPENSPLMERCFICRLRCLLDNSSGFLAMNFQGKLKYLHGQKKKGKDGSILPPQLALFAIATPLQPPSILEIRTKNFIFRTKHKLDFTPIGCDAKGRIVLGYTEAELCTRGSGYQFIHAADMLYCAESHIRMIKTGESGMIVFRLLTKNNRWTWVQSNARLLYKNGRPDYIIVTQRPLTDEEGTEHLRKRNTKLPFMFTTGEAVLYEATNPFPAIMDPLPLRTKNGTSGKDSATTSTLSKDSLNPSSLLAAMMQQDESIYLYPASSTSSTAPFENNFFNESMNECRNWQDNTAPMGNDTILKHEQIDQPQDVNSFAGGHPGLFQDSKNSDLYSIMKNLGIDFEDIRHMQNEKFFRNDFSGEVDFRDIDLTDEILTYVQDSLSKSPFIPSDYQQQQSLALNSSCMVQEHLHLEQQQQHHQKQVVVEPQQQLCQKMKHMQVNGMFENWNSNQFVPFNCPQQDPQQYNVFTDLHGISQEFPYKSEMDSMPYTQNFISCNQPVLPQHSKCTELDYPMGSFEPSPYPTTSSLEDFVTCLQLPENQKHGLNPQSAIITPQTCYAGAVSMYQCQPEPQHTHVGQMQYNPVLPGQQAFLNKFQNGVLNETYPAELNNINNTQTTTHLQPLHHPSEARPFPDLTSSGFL
Sequence of Bile acid receptor (Homo sapiens) (Q96RI1 whole entry, looked up): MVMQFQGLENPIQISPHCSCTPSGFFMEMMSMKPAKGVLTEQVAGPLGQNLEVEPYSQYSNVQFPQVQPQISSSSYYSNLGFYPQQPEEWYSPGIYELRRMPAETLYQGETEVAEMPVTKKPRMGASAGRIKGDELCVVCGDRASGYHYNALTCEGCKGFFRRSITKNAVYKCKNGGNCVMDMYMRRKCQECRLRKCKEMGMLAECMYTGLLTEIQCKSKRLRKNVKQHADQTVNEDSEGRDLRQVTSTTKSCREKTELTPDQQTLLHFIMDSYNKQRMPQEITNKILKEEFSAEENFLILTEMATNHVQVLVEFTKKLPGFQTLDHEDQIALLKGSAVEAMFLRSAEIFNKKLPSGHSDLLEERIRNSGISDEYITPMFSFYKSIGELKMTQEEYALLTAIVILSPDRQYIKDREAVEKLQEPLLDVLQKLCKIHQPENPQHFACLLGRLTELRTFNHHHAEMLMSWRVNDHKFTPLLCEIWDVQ
Sequence of Retinoic acid receptor alpha (Homo sapiens) (P10276 whole entry, looked up): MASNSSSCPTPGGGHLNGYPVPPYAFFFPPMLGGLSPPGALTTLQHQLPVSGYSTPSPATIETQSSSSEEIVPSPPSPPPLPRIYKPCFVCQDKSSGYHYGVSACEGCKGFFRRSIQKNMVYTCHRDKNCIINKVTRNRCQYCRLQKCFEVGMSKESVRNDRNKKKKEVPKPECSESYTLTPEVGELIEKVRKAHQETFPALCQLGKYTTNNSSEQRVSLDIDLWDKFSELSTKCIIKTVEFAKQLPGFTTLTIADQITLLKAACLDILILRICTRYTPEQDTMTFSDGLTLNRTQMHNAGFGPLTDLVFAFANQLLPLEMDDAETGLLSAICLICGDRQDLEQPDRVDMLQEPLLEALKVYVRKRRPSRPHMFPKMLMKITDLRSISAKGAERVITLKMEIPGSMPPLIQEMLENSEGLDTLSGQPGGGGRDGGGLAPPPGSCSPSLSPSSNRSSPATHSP

On to `FC(F)C(F)(F)OCC(Cn1cncn1)c1ccc(Cl)cc1Cl` (stereo not given), for which the AC50 was 23.2 µM (active) in [1]; 16.2 µM (active) in assay [3]; 50 µM (active) in [4]; 33.3 µM (active) in assay [5]; 58.4 µM (active) in [8]; 13 µM (active) in [9]. For the same molecule, the AC50 in [12] and in [15] was 50 µM (active) throughout. The result in assay [2], in assay [6], in [7], in [10], in assay [11] and in [13] was inactive. For the same molecule, the molecule was classed as inactive in assay [14], in [16], in [17] and in assay [18].

With `CCC(=O)Nc1ccc(Cl)c(Cl)c1`, the molecule was called inactive in assay [1], in [2], in assay [4], in assay [5], in assay [6] and in [7]. The outcome in assay [8], in assay [9], in assay [10], in [11], in assay [12] and in assay [13] was inactive. The molecule was called inactive in assay [14], in [15], in [16] and in assay [17]. The half-maximal activity concentration (AC50) in assay [3] is 22.9 µM (active).

On to `C[Si](Cn1cncn1)(c1ccc(F)cc1)c1ccc(F)cc1`, for which the call in assay [1], in assay [2], in [3], in [5], in assay [7] and in assay [10] was inactive. Besides, the call in [11], in assay [13], in assay [14], in assay [15], in assay [16] and in assay [17] was inactive. The AC50 in [4] was 48.7 µM (active); in assay [6], 50 µM (active); in assay [8], 39.1 µM (active); in assay [12] it was 50 µM (active); in assay [18], 69 µM (active).

In the case of `CC(C)[C@H](C(=O)O[C@H](C#N)c1cccc(Oc2ccccc2)c1)c1ccc(Cl)cc1`, the molecule was classed as inactive in assay [1], in [2], in [3], in [5], in assay [6] and in assay [7]. The result in assay [8], in assay [10], in [19], in assay [11], in assay [12] and in assay [13] was inactive. Besides, the result in [14], in [15], in [16], in [20] and in assay [17] was inactive. Also, the AC50 in assay [4] was 13.9 µM (active).

The values above are taken from PubChem BioAssay (EPA / NIEHS).
